45 molecules from PubChem BioAssay AID2014 (Sanford-Burnham Center for Chemical Genomics, 2009) can be followed below.

The target of this assay is Polyadenylate-binding protein 1 (Homo sapiens) (UniProt P11940). The assay can be described thus: blockers of PABP interaction with poly(A) – biochemical, fluorescence polarization, uHTS, primary screen (AID 2014).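 Further: calls also rest on retests at 20 µM and on dose response follow-up.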 The note with it: PABP-poly(A) RNA binding, stronger effect = higher value. A general note: Fluorescence polarisation rises when a labelled molecule tumbles more slowly, as on binding a larger partner.

The whole screen tested about 290,000 compounds, of which about 3,000 (1%) were called active. This is one part of a sample in which actives are shown more often than they occur. How the calls were made is not given here.

One may read the inhibition as the relative decrease from the control value, in per cent.

Chain of Polyadenylate-binding protein 1 (Homo sapiens) (P11940 whole entry, looked up): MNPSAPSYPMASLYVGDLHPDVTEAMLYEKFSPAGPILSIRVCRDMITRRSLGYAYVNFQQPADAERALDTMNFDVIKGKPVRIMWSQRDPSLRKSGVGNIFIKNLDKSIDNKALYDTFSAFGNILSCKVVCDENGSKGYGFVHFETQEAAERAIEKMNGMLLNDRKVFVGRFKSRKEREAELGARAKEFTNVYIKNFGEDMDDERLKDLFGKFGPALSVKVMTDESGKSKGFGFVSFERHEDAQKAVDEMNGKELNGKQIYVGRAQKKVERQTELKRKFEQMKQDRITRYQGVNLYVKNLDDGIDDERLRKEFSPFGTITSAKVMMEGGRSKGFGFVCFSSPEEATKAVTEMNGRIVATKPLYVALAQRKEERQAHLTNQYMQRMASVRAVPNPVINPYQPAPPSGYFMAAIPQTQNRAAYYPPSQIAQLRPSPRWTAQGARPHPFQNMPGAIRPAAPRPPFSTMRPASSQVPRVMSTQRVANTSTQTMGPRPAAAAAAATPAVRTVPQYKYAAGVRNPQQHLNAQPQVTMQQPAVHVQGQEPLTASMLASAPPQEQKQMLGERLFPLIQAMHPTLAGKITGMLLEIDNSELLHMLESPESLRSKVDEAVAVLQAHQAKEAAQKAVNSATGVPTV

For the molecule `O=C(CCCN1CCc2[nH]c3ccc(F)cc3c2C1)c1ccc(F)cc1`, the inhibition (at 35 µM) was -1.4% (inactive).

Take `CC(C)=CCN1CCN(CCCc2ccccc2)CC1CCO` (stereo not given): the inhibition (at 35 µM) is -4.3% (inactive).

`CS(=O)(=O)c1ccc2c(c1)SC1=NC(=O)/C(=C/c3ccco3)C(=N)N12`: the inhibition (at 35 µM) was 91% (active).

Regarding `O=c1ccc2cc(S(=O)(=O)Nc3ccccc3F)ccc2o1`, the inhibition (at 35 µM) is -1.5% (inactive).

`CSc1nc(-c2ccco2)nn1C(=O)CCc1ccccc1`: the inhibition (at 35 µM) was 7.1% (inactive).

Take `COc1ccc(CNC(=O)CN(Cc2ccccc2Cl)C(=O)c2csnn2)cc1`: the inhibition (at 35 µM) is 4.9% (inactive).

For `CN1C(=O)/C(=C\c2ccc(-c3ccccc3)o2)SC1=S`, the inhibition (at 35 µM) is 19.8% (inactive).

Regarding `O=C(CCN1C(=O)[C@@H]2Cc3ccccc3CN2C1=O)NCCc1ccccc1`, the inhibition (at 35 µM) was 58.8% (active).

With `CCc1nnc(NC(=O)CCC(=O)N2CCN(c3cc(C)ccc3C)CC2)s1`, the inhibition (at 35 µM) is 11.5% (inactive).

On to `N#CC1=C(N)Oc2c(sc3ccccc23)C1c1ccco1` (stereo not given), for which the inhibition (at 35 µM) is 86.3% (active).

In the case of `O=C1CN(C(=O)c2cc(F)cc(F)c2)c2ccccc2N1`, the inhibition (at 35 µM) is -2.2% (inactive).

As to `N#CC1=C(N)Oc2c(ccc3cccnc23)C1c1ccncc1` (stereo not given), the inhibition (at 35 µM) was 10.6% (inactive).

Consider `COc1cccc(N(C(=O)CNC(=O)c2ccco2)C(C(=O)NC2CCCCC2)c2cccnc2)c1` (stereo not given), for which the inhibition (at 35 µM) is 10.1% (inactive).

Turning to `COc1ccc(CCNC(=O)c2ccccc2OCc2ccccc2)cc1`, the inhibition (at 35 µM) was -3.4% (inactive).

`Nc1ccc(S(=O)(=O)NC(=O)c2ccccc2)cc1`: the inhibition was 50.5% (active) (at 35 µM) and 72.5% (confirmation repeats, at 20 µM).

As to `CC1(C)CC(=O)C=C(Nc2ccccc2)C1`, the inhibition (at 35 µM) was 2.3% (inactive).

Consider `CC(=O)NS(=O)(=O)c1ccc2c(c1)Cc1cc(S(=O)(=O)NC(C)=O)ccc1-2`, for which the inhibition (at 35 µM) is 6% (inactive).

In the case of `Cc1cc(C)n2nc(SCC(N)=O)nc2n1`, the inhibition reads like this: (at 35 µM) 51.5% (active); (confirmation repeats, at 20 µM) 81.1%.

Take `O=C(NCCc1ccc(Cl)cc1)C1CCCN1C(=O)NCc1ccccc1` (stereo not given): the inhibition (at 35 µM) was -1.3% (inactive).

For `CCSc1nc(O)c(C(c2cccc(OC)c2)c2c(O)nc(SCC)[nH]c2=O)c(=O)[nH]1`, under “at 35 µM”, the inhibition is 8.4% (inactive).

Consider `Cc1ccc(-n2ncc3c2CCCC3NC(=O)c2cnccn2)cc1C` (stereo not given), for which the inhibition (at 35 µM) was 5.7% (inactive).

Consider `CCCCCCn1cc(C(=O)O)c(=O)c2cc(F)c(N3CCCCC3)cc21`, for which, where the note is “at 35 µM”, the inhibition was -0.7% (inactive).

Consider `Brc1ccc(CSc2ccc(-c3ccco3)nn2)cc1`, for which the inhibition by setting is: (at 35 µM) -6.1% (inactive); (confirmation repeats, at 20 µM) 5.9%.

With `CCOc1cnc(C(=O)NNC(=O)c2ccccc2Br)o1`, the inhibition (at 35 µM) was 12.8% (active) and the inhibition (confirmation repeats, at 20 µM) stood at 95.2%.

Turning to `COc1ccccc1OC(C)C(=O)Nc1ccc(S(=O)(=O)Nc2nccs2)cc1` (stereo not given), the inhibition (at 35 µM) is 4.4% (inactive).

On to `O=C(Nc1ncc2c(n1)-c1ccccc1OC2)c1ccc(Cl)cc1`, for which the inhibition (at 35 µM) is 4.5% (inactive).

Take `NS(=O)(=O)c1ccc(-c2ccc(/C=C3\SC(=O)NC3=O)o2)cc1`: where the note is “at 35 µM”, the inhibition is 7.1% (inactive).

For the molecule `CC(/C=N/NC(=O)c1cc(-c2ccc3ccccc3c2)n[nH]1)=C\c1ccco1`, the inhibition (at 35 µM) is 9.9% (inactive) and the inhibition (confirmation repeats, at 20 µM) worked out at 8.9%.

In the case of `CC1CCN(C(=O)c2ccc3c(=O)n4c(nc3c2)CCCCC4)CC1`, the inhibition (at 35 µM) was 3.8% (inactive).

Consider `O=C(Nc1cccc([N+](=O)[O-])c1)N1CCc2ccccc2C1`, for which the inhibition (at 35 µM) was -6.2% (inactive).

On to `Cc1cccc2[nH]c(CN(C)C(=O)C3CCC(=O)N(CCc4ccccc4)C3)nc12` (stereo not given), for which the inhibition (at 35 µM) is -4.2% (inactive).

As to `COc1ccccc1N(CC(=O)NC1CCCC1)C(=O)C1(C)CC(=O)N=C2C=CC(C)=CN21` (stereo not given), the inhibition (at 35 µM) is 4.1% (inactive).

With `Cc1ccc(C(=O)NC2CCN(C(=O)Nc3ccc(F)cc3)CC2)cc1`, where the note is “at 35 µM”, the inhibition is 10.6% (inactive).

`CCOc1cc(/C=N/Nc2cc(C)nc3ccc(C)cc23)ccc1O`: the inhibition (at 35 µM) is -6.9% (inactive).

`S=C(NCc1ccc2c(c1)OCO2)NCc1ccco1`: the inhibition (at 35 µM) was 2.5% (inactive).

Take `O=C1CCC(C(=O)N2CCCCO2)CN1Cc1cccc(C(F)(F)F)c1` (stereo not given): the inhibition (at 35 µM) was 4.6% (inactive).

Take `CC(C)=N/N=C1/NC(=O)C(Cc2ccccc2)S1` (stereo not given): the inhibition (at 35 µM) was 4.2% (inactive).

Regarding `O=C(NCc1ccccn1)c1ccc2nc(-c3ccco3)c(-c3ccco3)nc2c1`, the inhibition (at 35 µM) was 77.7% (active).

With `CCOC(=O)c1sc2nc(CSc3ccccc3)[nH]c(=O)c2c1C`, where the note is “at 35 µM”, the inhibition is 9.6% (inactive).

Take `Cc1nn(Cc2ccccc2)c2c1C(c1ccccc1)C(C#N)=C(N)O2` (stereo not given): where the note is “at 35 µM”, the inhibition is 5.6% (inactive).

In the case of `Cc1cccc(-c2nnc(SCC(=O)O)n2Cc2ccccc2)c1`, the inhibition (at 35 µM) was 0.6% (inactive).

On to `COc1ccccc1N(CC(=O)Nc1ccccc1C(=O)N1CCCC1)S(C)(=O)=O`, for which, for the setting “at 35 µM”, the inhibition was 0.7% (inactive).

Regarding `N#CC1=C(N)N(c2ccc(F)cc2)C(=O)C1`, where the note is “at 35 µM”, the inhibition is 97.6% (active).

`CCOc1ccccc1/C=c1\sc2nc(-c3ccco3)nn2c1=O`: the inhibition (at 35 µM) was 53% (active).

As to `O=C(O)c1cc(S(=O)(=O)N(Cc2ccccc2)c2cccc(C(F)(F)F)c2)ccc1Cl`, where the note is “at 35 µM”, the inhibition is 7.3% (inactive).
